Reference: PubChem BioAssay AID1446 (The Scripps Research Institute Molecular Screening Center, 2008)
“And” between values parts separate entries of the source, which are not always exact repeats. Identical values can stand only once. The campaign covered roughly 220,000 compounds. About 2,400 (1.1%) were called active. The full list was thinned out, with actives kept by preference. A number with no mark means an inactive call.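 Rule for the calls: active = inhibition above the campaign mean plus 3 SD over all tested compounds (cut at about 24% in these data); inactive = the rest.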

Assay: reduced viability of JAK2V617F-dependent Ba/F3 cells, primary screen, JAK2V617F inhibitor project, cell-based, Ba/F3 EpoR-JAK2V617F, luminescence (AID 1446);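 note: cytokine-independent growth of Ba/F3 cells driven by EpoR plus mutant JAK2; 0% = DMSO-treated cells and 100% = JAK inhibitor I control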
Conditions: ATP luminescence, at 5.6 µM, stronger effect = higher value

SMILES	inhibition
O=C(Nc1ccccc1Cl)/C(Cl)=C(\Cl)S(=O)c1ccccc1 (centres undefined)	102% (active)
Cc1ccc(OCC(=O)Nc2ccc(S(=O)(=O)Nc3ccccn3)cc2)cc1	-2.67%
CCCN(CCC)S(=O)(=O)c1ccc(C(=O)NNC(=O)c2cc(OC)c(OC)c(OC)c2)cc1	-3.01%
CC1=NNC(=O)C1CCC(=O)N/N=C(\C)c1ccc(Cl)cc1 (centres undefined)	-7.29%
Cc1ccc(C2=NN(C)c3nc4ccccc4n3C2)cc1	56.8% (active)
COc1ccc(Nc2cc(=O)oc3ccccc23)cc1	55.1% (active)
O=S(=O)(Nc1n[nH]c(C(F)(F)F)n1)c1ccccc1	-3.72%
CCOC(=O)CSC1=C(C#N)C(c2sccc2C)CC(=O)N1 (centres undefined)	83.5% (active)
O=C(CN1CCCCC1)Nc1ccccc1Cl	1.81%
CN(CC(=O)Nc1cccc(F)c1)CC(=O)Nc1cccc([N+](=O)[O-])c1	1.69%
COc1cccc(-n2c(=O)c3c(C)c(C(=O)N(C)C)sc3n(CC(=O)NCCc3ccc(OC)c(OC)c3)c2=O)c1	3.31%
O=C(NCC1CCCO1)c1ccccc1-c1nc(-c2ccccc2Cl)no1 (centres undefined)	4.19%
COC(=O)Nc1nc2ccc(Sc3ccccc3)cc2[nH]1	83.8% (active)
CCOC(=O)N1CCN(C(=O)C2CCN(Cc3ccc(OC)cc3OC)CC2)CC1	-0.59%
CCOC(=O)C(Sc1ncc(C#N)c(N)n1)C(C)C (centres undefined)	-2.24%
COc1ccc2nc(SCc3ccccc3)nc(C)c2c1	2.96%
CC(C)NC(=S)N1CCN(C(c2ccccc2)c2ccccc2)CC1	1.76%
O=[N+]([O-])C(=c1ccc2c(c1)N1C3=C(CCCC3)CC3CCCCC31N=2)[N+](=O)[O-] (centres undefined)	-3.46%
COc1ccc(-c2csc(Nc3ccc(O)cc3)n2)cc1	65.8% (active)
C=CCSc1nnc(NC(=O)c2ccc(NC(C)=O)cc2)s1	-0.62%

SMILES	inhibition
COc1ccc(OC)c(Nc2nc(-c3ccc(O)c(O)c3)cs2)c1	35.7% (active)
COc1ccccc1CNC(=O)CNC(=O)c1cn(-c2ccccc2OC)c(=O)c2ccccc12	-3.01%
CC(=O)Nc1nc2ccccc2n1Cc1ccc(C)cc1	-2.63%
COC(=O)CNC(=O)c1ccccc1F	-2.64%
CCOc1cccc(-n2nnnc2-c2ccc(OC)cc2)c1	62.5% (active)
CCOC(=O)NC(=O)/C(C#N)=C\c1ccccc1	1.65%
O=S1(=O)CCC(NC(=S)SCc2ccccc2Br)C1 (centres undefined)	-4.11%
Cc1ccc(C2CC(=O)NC(SCC(=O)OCc3ccccc3)=C2C#N)o1 (centres undefined)	1.77%
COc1ccc(F)cc1C(=O)C1CCCN(C(=O)CCc2ccccn2)C1 (centres undefined)	0.16%
COc1cccc(C(=O)Nc2ccc(N3CCCC3)cc2)c1	59.5% (active)
Cc1ccc(-c2c[n+](CC(=O)Nc3ccccc3)c3n2CCC3)cc1	-4.7%
COc1ccc2nc(Nc3nc(-c4cc5ccccc5oc4=O)cs3)sc2c1	-2.4%
COc1ccc2c(c1OC)C(=O)OC2c1c(O)nc(SC)n(-c2ccccc2)c1=O (centres undefined)	-4.02%
Nc1ccc(Oc2ccc(Cl)cc2)cc1	7.34%
Cc1ccc(S(=O)(=O)N(C)C2(C)CCS(=O)(=O)C2)cc1 (centres undefined)	-0.37%
Cn1cc(/C=C/c2nc3ccccc3c(=O)n2-c2cccc([N+](=O)[O-])c2)c2ccccc21	0.27%
Cc1ccc(O)c(CCc2ccccc2)n1	-4.38%
O=C(c1ccc(=O)oc1)N1CCC(C(O)(c2ccccc2)c2ccccc2)CC1	2.85%
Cc1ccc(C(=O)C[n+]2cc(-c3ccccc3)n3c2CCCCC3)cc1	69.4% (active) and 87.4% (active)
